# Screening data from PubChem.
# Hits are enriched below; roughly 5.2% of the tested compounds scored in any of these assays.
# TrxR1 substrate – rat thioredoxin reductase 1 substrate activity; Potency, µM (top dose mostly 114 µM), for inactives: at the top dose activity change, negative = substrate turnover; O89049; purified TrxR1 substrate turnover, NADPH consumption readout; 0.01% of 390,000 active; AID 588456; further: potency means the concentration at half of the fitted maximal effect; nearly all actives have a fitted effect of over 50% in size
#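 Rat TrxR1, dispensed at 90 nM, was prereduced with 400 uM NADPH (final) for 5 min at ~22 deg C, then incubated with compound 15 min before 400 uM selenite. A first-read NADPH fluorescence drop versus no-compound background flagged substrates.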
# rTrxR1 inhibitor – blocks rat thioredoxin reductase 1. O89049. recombinant rTrxR1, NADPH fluorescence consumption, selenite substrate. Potency, µM (highest dose often 114 µM), for the others: at the top dose activity change, negative = inhibition, most hits filed as inhibitors. 1% of 390,000 active; further: potency means the concentration at half of the fitted maximal effect; nearly all actives have a fitted effect of over 65% in size
#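 Rat TrxR1 (90 nM in the dispensed reagent) was pre-reduced with 400 uM NADPH for 5 min at room temperature, then incubated with compound for 15 min. After 400 uM selenite was added, NADPH fluorescence (Ex 340/Em 450 nm) was followed for 8 min.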
# Sfp PPTase inh – blocks B. subtilis Sfp PPTase activity; Q9F4F7; Biochemical Sfp PPTase activity, qHTS; Potency, µM, for inactives: largest response in the series, negative = inhibition, most hits filed as inhibitors; 3.5% of 310,000 active; AID 1490;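 further: the enzyme is Sfp with the accession as filed and its product quenches rhodamine fluorescence; potency means the concentration at half of the fitted maximal effect; 0% = enzyme reaction without inhibitor and -100% = no enzyme wells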
#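 Step 1, compound plus 15 nM Sfp-PPTase, 15 min, room temperature. Step 2, add rhodamine-CoA (5 uM) and BHQ-2-YbbR (12.5 uM). Step 3, read 525/598 nm fluorescence at 0 and 30 min.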
# IDH1 R132H inh – human IDH1 R132H inhibition; IDH1-R132H enzyme, NADPH consumption, diaphorase/resazurin fluorescence; O75874; Potency, µM (series often up to 76.6 µM), for the others: at the highest dose activity change, negative = inhibition, hits mostly inhibitors; 0.093% of 390,000 active; further: potency means the concentration at half of the fitted maximal effect; nearly all actives have a fitted effect of over 65% in size
# Target sequence (O75874 whole entry R132H, stated change not applied): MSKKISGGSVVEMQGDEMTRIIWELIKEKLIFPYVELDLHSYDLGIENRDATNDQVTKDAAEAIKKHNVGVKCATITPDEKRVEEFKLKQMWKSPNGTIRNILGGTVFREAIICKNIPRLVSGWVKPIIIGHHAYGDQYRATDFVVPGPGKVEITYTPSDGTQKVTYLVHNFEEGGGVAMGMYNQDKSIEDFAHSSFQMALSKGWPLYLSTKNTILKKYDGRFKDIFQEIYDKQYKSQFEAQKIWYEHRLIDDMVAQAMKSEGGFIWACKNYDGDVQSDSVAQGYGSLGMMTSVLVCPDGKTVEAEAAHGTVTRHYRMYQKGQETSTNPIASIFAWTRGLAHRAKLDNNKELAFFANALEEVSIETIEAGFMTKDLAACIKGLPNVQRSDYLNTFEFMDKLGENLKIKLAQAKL
#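 IDH1-R132H (0.5 ug/mL) preincubated 30 min with compound, then NADPH (0.016 mM) and alpha-KG (2 mM) added; 80 min at RT, pH 7.5. Remaining NADPH coupled via diaphorase/resazurin to fluorescence (540/590 nm); concentration-response curves normalized to no-enzyme control.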
# VDR inh – vitamin D3 receptor (human) inhibition. P11473. VDR-SRC2-3 peptide fluorescence polarization, 2 h. Potency, µM, for the others: max response, negative = inhibition, most hits filed as inhibitors. 0.93% of 400,000 active; further: potency means the concentration at half of the fitted maximal effect
#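 Reagent solutions, kept cold and dark, are dispensed first; compounds are then pinned in at 23 nl, plates briefly spun, and incubated 2 h at ambient temperature. Inhibition of VDR–SRC2-3 peptide binding is read by fluorescence polarization.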
# PLK1 PBD inh – inhibitors of human PLK1 polo-box domain binding; P53350; Plk1 PBD binding of FITC phosphopeptide, fluorescence polarization; Potency, µM, for inactives: max response, negative = inhibition, usual class: inhibitors; 2.8% of 360,000 active; AID 720504; further: potency means the concentration at half of the fitted maximal effect; series mostly up to about 57 µM; nearly all actives have a fitted effect of over 65% in size
# Sfp inh conf – Sfp phosphopantetheinyl transferase inhibition, confirmation; Sfp PPTase enzymatic assay, qHTS titration; AID 2701; Potency, µM (top dose mostly 114 µM), for the others: at the top dose activity change, negative = inhibition, actives largely listed as inhibitors; shares compounds with Sfp PPTase inh; 79% of 380 active;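 further: potency means the concentration at half of the fitted maximal effect; plate controls were uninhibited Sfp reaction for no effect and no enzyme control for full effect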
# Target sequence (Q9F4F7 whole entry, looked up): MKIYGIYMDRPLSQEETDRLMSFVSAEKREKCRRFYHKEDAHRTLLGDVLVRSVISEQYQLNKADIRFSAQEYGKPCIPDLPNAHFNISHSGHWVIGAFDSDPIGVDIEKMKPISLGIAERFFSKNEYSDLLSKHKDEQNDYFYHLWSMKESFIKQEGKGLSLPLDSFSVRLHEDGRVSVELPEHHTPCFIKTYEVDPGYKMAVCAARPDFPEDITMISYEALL
# Sfp gel assay – Inhibits B. subtilis Sfp phosphopantetheinylation; shares compounds with Sfp PPTase inh; purified Sfp, gel-based phosphopantetheinylation read-out; Potency, µM, usual class: inhibitors; 20% of 210 active;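 active means potency below 100 µM; inconclusive means dose-dependent response but potency above 100 µM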;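 further: band intensities scaled against SCH202676 control wells before curve fitting; potency is an IC50 for inhibitors of Sfp transfer activity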
# * marks the source's active call; other numbers are inactive results; i = inactive; ? = inconclusive; . = no result shown; ! = a repeat was not active; [ ] = remark or other dose. Unless noted, the call rests on the fitted dose curve; in most records, active means well fitted curve in the direction sought with a large enough effect; inconclusive means small, poorly fitted or top-dose-only effect, or another doubt; inactive means no such curve, though single readings can be large; an effect the other way counts as inactive or inconclusive. Unless noted, on the % scale 0 is the no-effect control and ±100 the full control effect.
SMILES,TrxR1 substrate,rTrxR1 inhibitor,Sfp PPTase inh,IDH1 R132H inh,VDR inh,PLK1 PBD inh,Sfp inh conf,Sfp gel assay
CSc1nnc2c(n1)OC=Nc1ccccc1-2,-9.0%,-4.8%,17.7%,1.8%,0.6%,-5.9%,.,.
CCN1CCN(C(=S)c2ccc(O)cc2)CC1,-10.4%,-2.7%,2.82µM*,-6.1%,79.4µM*,4.74µM*,8.35µM*,.
O=C(CSc1nnc(-c2ccccn2)o1)Nc1ccccc1Cl,-8.6%,16.4%[57.1 µM],-3.0%,17.4%,0.1%,-27.1%,.,.
CO/N=C(\C(=O)N[C@@H]1C(=O)N2C(C(=O)[O-])=C(C[n+]3cccc4c3CCC4)CS[C@H]12)c1csc(N)n1,.,.,56.2µM*,.,28.2µM*,.,41.8µM*,55.6µM*
CC(=O)c1cccc(S(=O)(=O)N2CCCC(c3nc(-c4ccc(C)o4)no3)C2)c1 (stereo not drawn),1.8%[57.1 µM],?,56.2µM*,11.7%,-17.0%,-20.2%,23.5µM*,.
CC(C)C(c1nnnn1Cc1ccc(F)cc1)N1CCN(c2ccc(O)cc2)CC1 (stereo not drawn),-5.6%[57.1 µM],-1.7%[57.1 µM],15.8µM*,3.4%,2.9%,-9.3%,46.9µM*,.
COc1ccc(C2=Nc3ccccc3N(C(=O)c3ccc(C)cc3)C2C(=O)NCc2ccccc2)cc1 (stereo not drawn),.,.,.,.,.,3.6%,.,.
CN(C)CCCN1c2ccccc2CCc2ccc(Cl)cc21,4.4%[57.1 µM],?,56.2µM*!,11.0%,-4.4%,1.2%,?,i
COc1ccccc1N1C(=O)CC(Sc2nc(C)cc(C)n2)C1=O (stereo not drawn),7.3%,-0.2%,12.7%,2.4%,7.0%,-7.3%,.,.
N/C(=N\O)c1ccccc1N1CCCCC1,-4.8%,2.4%,16.5%,0.5%,9.1%,-1.1%,.,.
CCOc1ccccc1CNC(=O)CCc1c(C)nn(-c2ccc(N3CCCC3)nn2)c1C,-2.0%[57.1 µM],13.7%[57.1 µM],.,41.7%,-3.2%,.,.,.
Cc1ccc(C(=O)NCC(=O)NCC(=O)OCC(=O)c2ccc(Br)cc2)cc1,6.7%,22.5%,19.5%,6.4%,-12.5%,-15.4%,.,.
CC(C)[C@H](NC(=O)OC(C)(C)C)c1nnc(S(=O)(=O)Cc2c(F)cccc2Cl)o1,10.0%,0.708µM*,14.1µM*,16.9%,?,9.47µM*,29.6µM*,?
CCC(C)(CN(C)C)OC(=O)c1ccccc1 (stereo not drawn),-7.5%,-24.8%,.,-7.7%,-9.1%,7.5%,.,.
C=CCN1C=CC(=O)[C@@H](OC(=O)Nc2ccc(Br)cc2)[C@H]1c1ccccc1Br,-6.2%,-0.6%,.,5.5%,-15.6%,-4.4%,.,.
OCc1ccc(-c2nn(Cc3ccccc3)c3ccccc23)o1,10.2%[57.1 µM],?,4.47µM*,-0.9%,?,-13.4%,14.8µM*,.
O=C(O)CCC(=O)Nc1sc2c(c1C(=O)Nc1ccccc1)CCCCC2,4.7%[57.1 µM],-15.2%[57.1 µM],12.6µM*,2.8%,?,?,14.8µM*,.
O=C(O)CNc1nc(-c2ccccc2)c2cc([N+](=O)[O-])ccc2n1,-13.5%,-30.3%,6.31µM*,3.7%,-24.8%,-7.3%,14.8µM*,?
O=C(CC(O)(c1ccccc1)c1ccccc1)Nc1ccccn1,-5.9%[57.1 µM],3.7%[11.4 µM],.,5.9%,1.2%,4.0%,.,.
Cc1ccc(-c2cc(C(=O)N3CCN(c4ncccn4)CC3)c3cc(Br)ccc3n2)o1,15.0%[57.1 µM],-77.6%,7.94µM*,2.3%,16.3%,6.7µM*,4.69µM*,.
Cc1cc(SCC(=O)NN)c2cc(Br)ccc2n1,-4.6%,47.4%,22.4µM*,7.0%,28.2µM*,?,?,.
COc1ccc(-c2csc(Nc3ccc(C)cn3)n2)cc1,5.7%[57.1 µM],28.1%[57.1 µM],6.31µM*,5.2%,-7.1%,-15.5%,59.1µM*,i
CCC(C)C(=O)OC1CC(O)C=C2C=CC(C)C(CCC(O)CC(O)CC(=O)O)C21 (stereo not drawn),.,.,22.6%,.,-14.2%,.,.,.
COc1ccc(S(=O)(=O)N2CCN(C(=O)c3ccc(COc4ccccc4)o3)CC2)cc1,.,.,.,-3.3%,.,-7.1%,.,.
COc1ccc(CNC(=O)c2cc3sccc3n2C)cc1,-1.0%,2.7%,.,.,-10.9%,.,.,.
SMILES,TrxR1 substrate,rTrxR1 inhibitor,Sfp PPTase inh,IDH1 R132H inh,VDR inh,PLK1 PBD inh,Sfp inh conf,Sfp gel assay
CO/N=C(/C(=O)N[C@@H]1C(=O)N2C(C(=O)O)=C(CSC(=O)c3ccco3)CSC12)c1csc(N)n1 (stereo partly drawn),.,.,56.2µM*,.,?,.,46.9µM*,6.17µM*
O=C(COC(=O)/C=C/c1ccco1)NCc1ccccc1Cl,0.8%,-16.6%,7.94µM*,2.3%,5.7%,-11.8%,37.3µM*,i
Cc1ccc2c(c1)CCCN2C(=O)Nc1ccc2c(c1)OCO2,7.6%[57.1 µM],9.5%[57.1 µM],3.16µM*,6.1%,?,26.7µM*,?,i
CC(=O)Nc1ccn(C2OC(C(COC(C)=O)NC(=O)C(C)NC(=O)OC(C)(C)C)C(OC(C)=O)C2OC(C)=O)c(=O)n1 (stereo not drawn),-1.0%,12.8%[57.1 µM],4.0%,.,-5.4%,.,.,.
O=C(C[n+]1cccc2cccc(O)c21)c1ccc(F)cc1,0.7%,-8.7%,.,.,.,.,.,.
OC(C#Cc1ccccn1)c1cccs1 (stereo not drawn),-8.4%[11.4 µM],?,17.8µM*,0.8%,50.1µM*,29.9µM*,46.9µM*,i
Cc1cc(N2CCCCC2)nc(SCC(=O)c2ccccc2)n1,-0.9%,3.2%,3.0%,5.0%,-14.4%,-11.7%,.,.
COc1ccccc1NC(=O)c1c(NC(=O)CCC(=O)O)sc2c1CCCCC2,-0.6%,12.4%,10µM*,6.1%,-13.4%,-24.8%,21µM*,.
Cc1ccccc1C(=O)NNC(=O)c1cccc(Br)c1,9.0%,26.1%,10.4%,-2.2%,?,3.2%,.,.
C/C=C/c1ccc(OCCCCn2cncn2)c(OC)c1,1.3%,2.3%,1.12µM*,7.0%,-10.0%,-1.3%,-1.1%,i
